PubChem BioAssay
Measured potencies and affinities stand elsewhere. Records with an inconclusive call do not appear. Calls of active or inactive are those of the source.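 How the source made its calls, unless noted: active means falling signal with fitted half-maximal potency no higher than twice the top valid tested dose; inconclusive means poor fit quality, or flat fit spanning -70% to -30%; inactive means potency over limit, rising signal, or flat fit inside 30%.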

Columns and labels:
[1] = fungal growth arrest, C. neoformans – Alamar Blue, cherry-picks, dose response (AID 686998); conditions: Cryptococcus neoformans growth, 24 h; series mostly up to 35 µM
[2] = C. neoformans lysis by adenylate kinase leakage – AK release luminescence, cherry-picks, dose response (AID 687000;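 active means fitted dose curve reaches 40% lysis signal rise at or below the highest valid concentration tested for that sample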;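 further: luminescent detection of adenylate kinase leaking from lysed yeast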); conditions: 4 h, 100% = twice the neutral-control signal; series mostly up to 15 µM
[3] = viability loss in HepG2 hepatoma cells – cell-based, cherry-picks, set 2, cytotoxicity control, dose response (AID 687002;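 active means a dose-response fit showing signal loss, with half-maximal concentration no higher than twice the top tested dose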); conditions: ATP luminescence (CellTiter-Glo), 48 h; series mostly up to 26 µM
[4] = viability loss in HeLa cells – cell-based, ATP luminescence, cherry-pick samples, cytotoxicity control, dose response (AID 687004;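 active means a fitted half-maximal concentration no higher than twice the top valid tested dose, with signal falling as cells die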); conditions: ATP luminescence (CellTiter-Glo), 48 h; series mostly up to 26 µM

Measured: outcome

CN(C)C(=O)c1ccc(-c2ccc([C@H]3[C@H](CO)N4CCCCN(CCC(F)(F)F)C[C@@H]34)cc2)cc1
inactive: all assays above

O=C(CSc1ncnc2c1cnn2-c1ccccc1)NC1CCS(=O)(=O)C1 (stereo not given)
inactive: all assays above

Cc1cc(C(=O)Nc2cccc3c2O[C@H](CN(C)S(=O)(=O)c2ccccc2)[C@H](C)CN([C@H](C)CO)C3=O)n(C)n1
inactive: all assays above

Cc1noc(C)c1S(=O)(=O)Nc1ccc2c(c1)CC(=O)N([C@@H](C)CO)C[C@@H](C)[C@@H](CN(C)S(=O)(=O)c1cccs1)O2
inactive: all assays above

C[C@@H]1CN([C@@H](C)CO)C(=O)c2cc(NC(=O)Nc3ccc(F)cc3)ccc2O[C@@H](C)CCCCO[C@H]1CN(C)S(=O)(=O)c1ccccc1
inactive: all assays above

COc1ccc(NC(=O)Nc2ccc3c(c2)C(=O)N([C@H](C)CO)C[C@H](C)[C@H](CN(C)C(=O)Cc2ccccc2)OCCCC[C@H](C)O3)cc1
inactive: all assays above

C[C@H](CO)N1C[C@H](C)[C@@H](CN(C)S(=O)(=O)c2ccc(Cl)cc2)Oc2c(NS(=O)(=O)c3ccc(F)cc3)cccc2C1=O
inactive: all assays above

Cc1cc(C)c(NC(=O)C2CCCN2CCO)c(C)c1 (stereo not given)
inactive: all assays above

Cc1noc(C)c1S(=O)(=O)N(C)C[C@@H]1OCCCC[C@@H](C)Oc2ccc(NC(=O)CCCCCC(=O)Nc3ccccc3N)cc2C(=O)N([C@H](C)CO)C[C@@H]1C
inactive: all assays above

COc1ccc(C#Cc2cnc3c(c2)C(=O)N([C@@H](C)CO)C[C@H](C)[C@@H](CN(C)C(=O)CC2CC2)O3)cc1
inactive: all assays above
